Screens as filed in PubChem BioAssay.
VACV Venus inh – vaccinia inhibition (Venus reporter); Vaccinia virus Venus reporter expression, fluorescence; Potency, µM (highest dose often 36.5 µM), hits mostly inhibitors; hit rate 0.46% among 330,000; calls by dose curve; tested in A549 cells; further: nearly all actives have a fitted effect of over 30% in size
Pf growth 48h – P. falciparum growth inhibition at 48 hours (one generation). P. falciparum luciferase growth in erythrocytes, 48 h. Potency, µM (series often up to 28.7 µM), usual class: inhibitors. hit rate 5.9% among 310,000. AID 504832
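Parasite viability was followed by luminescence of a genomically integrated firefly luciferase. Cultures held 0.1% parasitemia at 2% hematocrit (final), incubated under 5% CO2 at 37 C.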
Pf growth 96h – inhibits malaria parasite growth, 96 h | AID 504834 | hit rate 6.9% among 320,000 | P. falciparum luciferase reporter growth, 96 h | Potency, µM (titrated, usually from 28.7 µM), most hits filed as inhibitors
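Infected RBCs, 2% Hct / 0.05% parasitemia final; luciferase-reporter P. falciparum; cpd 96 h, 37 C, 5% CO2; luciferase detection reagent; luminescence.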
VACV mCherry inh – inhibitors of vaccinia virus infection (mCherry reporter signal) | Vaccinia virus mCherry reporter infection, fluorescence | Potency, µM (highest dose often 36.5 µM), actives largely listed as inhibitors | hit rate 0.63% among 310,000 | AID 720579; calls by dose curve; tested in A549 cells; further: nearly all actives have a fitted effect of over 35% in size
AMA1-RON2 inh – disrupts binding of P. falciparum AMA1 to RON2. AlphaScreen AMA1-biotinylated RON2 peptide binding. Potency, µM (highest dose often 58.2 µM), hits mostly inhibitors. hit rate 0.2% among 360,000; further: nearly all actives have a fitted effect of over 45% in size
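AMA1 (3D7) with his tag at 25 nM final met compounds first, then biotinylated RON2 peptide at 25 nM; detection used donor plus acceptor beads, 10 µg/mL apiece, read by AlphaScreen after 30 min at room temperature.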
Large screens that a line does not name were inactive; ! = repeats disagree. Shown are actives, neighbours in structure and some others; about 8.7% of the full set was active somewhere. Unless noted, the call rests on the fitted dose curve; in most records, active means well fitted curve in the direction sought with a large enough effect; inconclusive means small, poorly fitted or top-dose-only effect, or another doubt; inactive means no such curve, though single readings can be large; an effect the other way counts as inactive or inconclusive.

Cc1ccc(C)c(N/C(N)=N/c2nc(C)cc(C)n2)c1	Pf growth 48h 11.7µM, Pf growth 96h inconclusive
CCCC(=O)NC(c1ccc(OC)cc1)c1c(O)ccc2ccccc12 (centres undefined)	Pf growth 48h 11.7µM, VACV mCherry inh inconclusive
COc1cccc(C(=O)Nc2ccccc2OCc2cc(=O)n3ccccc3n2)c1	none (no result: Pf growth 48h, Pf growth 96h, AMA1-RON2 inh)
Cn1c(N/N=C/c2c[nH]c3ccccc23)nc2ccccc21	VACV Venus inh inconclusive, Pf growth 48h 7.4µM, Pf growth 96h 1.7µM, VACV mCherry inh inconclusive, AMA1-RON2 inh inconclusive
COc1ccc(C2c3[nH]c4ccccc4c3CCN2C(=O)c2ccc(=O)n(C)n2)c(F)c1 (centres undefined)	Pf growth 48h inconclusive, VACV mCherry inh inconclusive
Nc1c(C(=O)OC2CCCCC2)c2nc3ccccc3nc2n1CC1CCCO1 (centres undefined)	Pf growth 48h inconclusive, Pf growth 96h 13.1µM (no result: VACV Venus inh, VACV mCherry inh)
CCOC(=O)c1ccccc1NC(=O)N1CCCN(S(=O)(=O)c2ccc3c(ccn3CC)c2)CC1	none (no result: Pf growth 48h, Pf growth 96h, AMA1-RON2 inh)
CCOc1cccc(C2c3[nH]c4ccccc4c3CCN2C(=O)c2ccccc2F)c1 (centres undefined)	none (no result: Pf growth 48h, Pf growth 96h, AMA1-RON2 inh)
Cc1ccc(NC(=O)CSc2nc(=O)n(Cc3ccccn3)c3c2CCC3)cc1F	none (no result: Pf growth 48h, Pf growth 96h, AMA1-RON2 inh)
COc1ccc(C(=O)C2CCCN(Cc3cccn3-c3ccccn3)C2)cc1F (centres undefined)	Pf growth 48h 9.28µM
Cc1ccc(S(=O)(=O)N2CCCCC2)cc1NC(=O)CNc1ccccc1N1CCCC1=O	Pf growth 48h 13.1µM, Pf growth 96h inconclusive (no result: VACV Venus inh, VACV mCherry inh)
Cc1ccsc1CN(C)C(=O)CN1C(=O)NC(c2ccccc2)(c2ccccc2)C1=O	Pf growth 48h 13µM, Pf growth 96h 9.3µM (no result: VACV Venus inh, VACV mCherry inh)
CCCC(=O)NC(c1ccc(N(C)C)cc1)c1ccc2cccnc2c1O (centres undefined)	VACV Venus inh inconclusive, Pf growth 48h 6.57µM, VACV mCherry inh inconclusive
COc1ccc(OC)c(CCNC(=O)c2ccc(CS(=O)Cc3cccc(Cl)c3)o2)c1 (centres undefined)	Pf growth 48h inconclusive, Pf growth 96h 4.15µM
COCC1CCN(C(=O)c2ccc3oc(CCCc4ccccc4)nc3c2)C1 (centres undefined)	VACV Venus inh inconclusive, Pf growth 96h 3.7µM
CN1CCc2c(sc3c2C(=O)NC(c2ccc(C(C)(C)C)cc2)N3)C1 (centres undefined)	none (no result: Pf growth 48h, Pf growth 96h, AMA1-RON2 inh)
CC(NS(=O)(=O)c1ccc(OCC(=O)NCc2ccncc2)cc1)c1ccccc1 (centres undefined)	Pf growth 96h inconclusive
Cc1ccc(C(=O)NNC(=O)C2CCN(S(=O)(=O)c3ccc(C)cc3)CC2)cc1	Pf growth 48h 2.6µM
Cn1nnc(NC(=S)NC(=O)c2cccc3ccccc23)n1	Pf growth 48h inconclusive, Pf growth 96h 13.1µM
COc1ccc(C(=O)C2CCCN(Cc3cnc(N4CCCC4)s3)C2)cc1OC (centres undefined)	Pf growth 48h inconclusive, Pf growth 96h inconclusive
CC(=O)Nc1cc(C(=O)N2CCC3(CC2)OCCO3)ccc1S(=O)(=O)c1ccc(C)cc1	none
O[C@@H]1CN(CC2CCCCC2)[C@@H](c2ccc(Cl)cc2)C[C@H]1n1cc(C2CC2)nn1	VACV Venus inh 14µM, VACV mCherry inh inconclusive (no result: Pf growth 48h, Pf growth 96h)
O=C(NCCCN1CCN(c2ccc(F)cc2)CC1)Nc1ccccc1Cl	none (no result: Pf growth 48h, Pf growth 96h, AMA1-RON2 inh)
Cc1ccc(CN2C(=O)C3CCCN3c3ccc(C#N)cc32)cc1 (centres undefined)	Pf growth 48h inconclusive, Pf growth 96h 1.7µM (no result: VACV Venus inh, VACV mCherry inh, AMA1-RON2 inh)
CN1CCN(S(=O)(=O)c2ccc3ccccc3c2)CC1	none (no result: Pf growth 48h)
Cc1ccc(Cl)cc1NC(=O)N1CCC(CN2CCCCCC2)CC1	none (no result: Pf growth 48h, Pf growth 96h, AMA1-RON2 inh)
CCC(=O)N1c2ccccc2CC1C(=O)NCc1ccc(OC(C)C)cc1 (centres undefined)	none (no result: Pf growth 48h, Pf growth 96h, AMA1-RON2 inh)
CC(C)[C@H](N[C@@H](C)c1ccccc1)c1c(O)ccc2ccccc12	Pf growth 48h 2.94µM, Pf growth 96h inconclusive (no result: VACV Venus inh, VACV mCherry inh)
O=C(NCC1CCCO1)c1ccc(S(=O)(=O)N2CCC(c3nc4ccc(Cl)cc4[nH]3)CC2)cc1 (centres undefined)	Pf growth 48h 13.1µM
CCCCN(C(=O)CCC(=O)Nc1cc(C)on1)C(C(=O)NC1CCCC1)c1ccccc1OCC (centres undefined)	Pf growth 48h 15µM
CCOC(=O)c1cnn(Cc2ccccc2)c1N	none
CCOC(=O)c1sc2ccccc2c1S(=O)(=O)Nc1cccc(C(F)(F)F)c1	none (no result: Pf growth 48h, Pf growth 96h, AMA1-RON2 inh)
Cn1c(=O)n(C)c2cc(N3CCOCC3)c(NS(=O)(=O)c3ccc(Br)cc3)cc21	none (no result: Pf growth 48h, Pf growth 96h, AMA1-RON2 inh)
COC(=O)c1ccccc1NC(=O)C1CCCN(c2nnc(C)c3c(C)n(-c4ccccc4)nc23)C1 (centres undefined)	none (no result: Pf growth 48h, Pf growth 96h, AMA1-RON2 inh)
CN(C)CCn1c(=O)n(-c2cccc(Cl)c2)c(=O)c2c3c(sc21)CCCCC3	Pf growth 48h 13µM, Pf growth 96h inconclusive
O=C(O)CC(NNC(=O)c1ccccc1)C(=O)Nc1ccc([N+](=O)[O-])cc1 (centres undefined)	none (no result: VACV Venus inh, VACV mCherry inh)
CCCNC(=O)C1CCN(S(=O)(=O)c2ccc(Br)cc2)CC1	Pf growth 48h 4.7µM (no result: VACV Venus inh, VACV mCherry inh)
COc1ccc(/C(C)=N/NC(=O)c2ccccc2N)cc1	Pf growth 48h inconclusive, Pf growth 96h 3.7µM
CCn1c(CNC(=O)c2cccs2)nnc1SCC(=O)Nc1cc(Cl)ccc1C	Pf growth 48h inconclusive, Pf growth 96h inconclusive (no result: VACV Venus inh, VACV mCherry inh)
Cc1cc(C(=O)N2CCc3c([nH]c4ccccc34)C2c2cccc(Cl)c2)nn1C (centres undefined)	Pf growth 48h inconclusive, Pf growth 96h 11.7µM (no result: VACV Venus inh, VACV mCherry inh)
COc1ccc(NC(=O)Cn2c(=O)n(-c3cc(C)cc(C)c3)c(=O)c3oc4ccccc4c32)cc1OC	none (no result: Pf growth 48h, Pf growth 96h, AMA1-RON2 inh)
COc1ccc(C2CC(=O)OC3=C2C(=O)CC(C)(C)C3)c(OC)c1 (centres undefined)	Pf growth 48h 10µM, Pf growth 96h inconclusive
Cn1c(=O)[nH]c(=O)c2c1nc(N1CCOCC1)n2Cc1ccccc1	none (no result: Pf growth 48h, Pf growth 96h, AMA1-RON2 inh)
CCOC(=O)c1c(N)sc2c1CCN(Cc1ccccc1)C2	Pf growth 48h 3.8µM, Pf growth 96h 0.95µM (no result: AMA1-RON2 inh)
N=c1c2ccccc2nnn1-c1cccc(C(F)(F)F)c1	Pf growth 48h 13.1µM, Pf growth 96h inconclusive
CCN(Cc1ccncc1)Cc1ccc2c(c1)CN(C(=O)c1cccc3c(C)c(C)[nH]c13)CCO2	none (no result: Pf growth 48h, Pf growth 96h, AMA1-RON2 inh)
Clc1ccc2nc(C3CCN(Cc4ccccc4)CC3)[nH]c2c1	Pf growth 96h inconclusive
